Inconclusive results are not listed. Activity calls are given as the source filed them. Unless noted, the call rests on the fitted dose curve; in most records, active means well fitted curve in the direction sought with a large enough effect in the repeat runs; inconclusive means weak or mixed curves; inactive means no such curve, though single readings can be large; an effect the other way counts as inactive or inconclusive.
Columns and labels:
[1] = qHTS assay to identify aromatase inhibitors - cell viability counter screen (AID 743084);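 further: cells stimulated with testosterone during compound exposure; nearly all actives have a fitted effect of over 55% in size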
[2] = molecular target: Aryl hydrocarbon receptor (Homo sapiens) (UniProt P35869); assay: qHTS assay to identify small molecule that activate the aryl hydrocarbon receptor (AhR) signaling pathway (AID 743085); further: nearly all actives have a fitted effect of over 15% in size; further: potency means the concentration at half of the fitted maximal effect;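 on activation: HG2L7.5c1 human HepG2 liver cells with stably integrated DRE-driven firefly reporter; series mostly up to about 70 µM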
Outline: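 Compounds were tested in HepG2 hepatocellular carcinoma cells harbouring a stably integrated luciferase gene under control of 20 DREs. Increased reporter signal after 24 h treatment at 37C was taken as AhR activation.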

[3] = qHTS assay to identify small molecule that activate the aryl hydrocarbon receptor (AhR) signaling pathway - cell viability counter screen (AID 743086);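 further: HepG2 liver cells carrying the AhR DRE luciferase reporter; series mostly up to about 70 µM; nearly all actives have a fitted effect of over 45% in size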
Outline: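 HepG2-AhR-luc (HG2L7.5c1) cells, 4000/well, were preincubated 5 h at 37C, exposed to compound in qHTS format for 24 hr at 37C, then given CellTiter-Fluor for 30 min; viability was read as fluorescence in the reporter wells.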

[4] = molecular target: Peroxisome proliferator-activated receptor gamma (Homo sapiens) (UniProt P37231); assay: qHTS assay to identify small molecule agonists of the peroxisome proliferator-activated receptor gamma (PPARg) signaling pathway (AID 743094; active means well fitted activation curve with a large enough effect in the signal ratio in the repeat runs, not every such curve was filed as active; the % refers to the signal ratio)
Outline: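 Following 5 h plating at 37C, PPARg-bla HEK293H cells receive compound or DMSO for 17 h; fluorescence intensity is recorded after LiveBLAzer B/G loading for 1 h at room temperature.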

[5] = molecular target: Peroxisome proliferator-activated receptor gamma (Homo sapiens) (UniProt P37231); assay: qHTS assay to identify small molecule antagonists of the peroxisome proliferator-activated receptor gamma (PPARg) signaling pathway (AID 743191; calls by dose curve; further: series mostly up to about 63 µM; nearly all actives have a fitted effect of over 30% in size)
Outline: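 GeneBLAzer PPARg UAS-bla HEK293H cells carrying a UAS-driven beta-lactamase reporter were plated at 3000 cells/well, preincubated 5 h at 37C, then given compound for 17 h at 37C; LiveBLAzer B/G FRET substrate was read after 1 h at room temperature.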

[6] = qHTS assay for small molecule agonists of the antioxidant response element (ARE) signaling pathway - cell viability counter screen (AID 743203; calls by dose curve; further: nearly all actives have a fitted effect of over 55% in size)
Outline: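 Compounds in DMSO were pinned onto ARE-bla HepG2 cells plated 5 hrs earlier at 2,000 cells/well. Sixteen hours later at 37C/5% CO2, CellTiter-Glo was added and luminescence measured after 30 min at room temperature.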

[7] = qHTS assay for small molecule activators of the heat shock response signaling pathway - cell viability counter screen (AID 743209); further: nearly all actives have a fitted effect of over 50% in size
Outline: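 Counter screen for cytotoxicity in HeLa HSE-bla reporter cells. Treatment was 5 h at 37 C; viability was detected by luminescent ATP assay (CellTiter-Glo) in the same wells as the beta-lactamase read.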

[8] = qHTS assay for small molecule activators of the heat shock response signaling pathway (AID 743210; active means well fitted activation curve with a large enough effect in the signal ratio in the repeat runs, with a control signal flat, not every such curve was filed as active; the % refers to the signal ratio;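 further: HeLa cells with beta-lactamase reporter driven by heat shock elements; series mostly up to about 63 µM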)
Outline: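 Reporter gene assay: HeLa cells stably bearing an HSE-bla construct, compound treatment 5 h at 37 C, LiveBLAzer substrate 2.5 h at RT, fluorescence intensity.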

[9] = molecular target: Peroxisome proliferator-activated receptor delta (Homo sapiens) (UniProt Q03181); assay: qHTS assay to identify small molecule agonists of the peroxisome proliferator-activated receptor delta (PPARd) signaling pathway (AID 743212; calls by dose curve)
Outline: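 A PPARd-bla HEK293H line with beta-lactamase under an Upstream Activator Sequence is treated with compounds at 37 C. Substrate loading for 2 h at room temperature precedes the fluorescence measurement.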

[10] = qHTS assay to identify small molecule antagonists of the peroxisome proliferator-activated receptor delta (PPARd) signaling pathway - cell viability counter screen (AID 743213); further: nearly all actives have a fitted effect of over 50% in size
Outline: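 Cytotoxicity counter screen: CellTiter-Glo luminescence read 30 min after addition, in the same wells as the reporter assay. There, PPARd UAS-bla HEK293H cells (3000/well) were treated 17 h at 37 C with compound and 300 nM L165041.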

[11] = molecular target: Peroxisome proliferator-activated receptor delta (Homo sapiens) (UniProt Q03181); assay: qHTS assay to identify small molecule antagonists of the peroxisome proliferator-activated receptor delta (PPARd) signaling pathway (AID 743215; active means well fitted inhibition curve with a large enough effect in the signal ratio in the repeat runs, not every such curve was filed as active; the % refers to the signal ratio;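 further: cells stimulated with agonist L165041 at 300 nM final during compound exposure; series mostly up to about 62 µM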)
Outline: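 With L165041 present at 300 nM final, compounds were incubated 17 h at 37 C on PPARd UAS-bla HEK293H cells. A FRET-based beta-lactamase substrate was then applied for 2 h at room temperature and fluorescence intensity recorded.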

[12] = qHTS assay to identify small molecule agonists of the farnesoid-X-receptor (FXR) signaling pathway - cell viability counter screen (AID 743218); further: nearly all actives have a fitted effect of over 45% in size
Outline: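 After 16 h at 37 C with test compounds, FXR-bla HEK 293T cells were given LiveBLAzer B/G substrate for 2 h at RT and then CellTiter-Glo; luminescence was taken after 30 min.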

[13] = qHTS assay to identify small molecule antagonists of the farnesoid-X-receptor (FXR) signaling pathway - cell viability counter screen (AID 743221; active means well fitted cell-killing curve with a large enough effect in the repeat runs, not every such curve was filed as active; further: nearly all actives have a fitted effect of over 50% in size)
Outline: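 Multiplexed counter screen: viability of FXR-bla HEK 293T cells under agonist stimulation by chenodeoxycholic acid (50 uM, final) and test compound for 16 h at 37 C, measured by CellTiter-Glo luminescence in the reporter wells.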

[14] = molecular target: Vitamin D3 receptor (Homo sapiens) (UniProt P11473); assay: qHTS assay to identify small molecule agonists of the vitamin D receptor (VDR) signaling pathway (AID 743222; calls by dose curve)
Outline: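 VDR-bla cells were seeded, left 4 h, treated with compounds in DMSO for 16 h, incubated 2 h at RT with B/G FRET substrate, and read for fluorescence.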

[15] = qHTS assay to identify small molecule antagonists of the peroxisome proliferator-activated receptor gamma (PPARg) signaling pathway - cell viability counter screen (AID 743194); further: nearly all actives have a fitted effect of over 55% in size
Outline: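 PPARg-UAS-bla HEK293H cells were plated, rested 5 h at 37 C, then treated with compounds plus rosiglitazone (50 nM final) for 17 h at 37 C; viability was then read by CellTiter-Glo luminescence after 30 min at room temperature.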

[16] = qHTS assay to identify small molecule agonists of the peroxisome proliferator-activated receptor delta (PPARd) signaling pathway - cell viability counter screen (AID 743211); further: nearly all actives have a fitted effect of over 55% in size
Outline: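 Counter screen for cytotoxicity run in parallel with the PPARd reporter screen. Beta-lactamase reporter HEK293H cells exposed to compounds 17 h; ATP-based CellTiter-Glo luminescence quantified viability.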

[17] = molecular target: Bile acid receptor (Homo sapiens) (UniProt Q96RI1); assay: qHTS assay to identify small molecule antagonists of the farnesoid-X-receptor (FXR) signaling pathway (AID 743217; active means well fitted inhibition curve with a large enough effect in the signal ratio in the repeat runs, not every such curve was filed as active; the % refers to the signal ratio)
Outline: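 In this cell-based antagonist screen, inhibition of CDCA-driven (50 uM final) UAS-beta-lactamase expression in HEK 293T cells was measured by FRET fluorescence following 16 h compound exposure at 37 °C.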

[18] = molecular target: Bile acid receptor (Homo sapiens) (UniProt Q96RI1); assay: qHTS assay to identify small molecule agonists of the farnesoid-X-receptor (FXR) signaling pathway (AID 743220; active means well fitted activation curve with a large enough effect in the signal ratio in the repeat runs, not every such curve was filed as active; the % refers to the signal ratio)
Outline: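 Beta-lactamase reporter under UAS control in GeneBLAzer FXR HEK 293T cells (5000/well) measured with LiveBLAzer FRET substrate after 2 h at room temperature. Compound exposure lasted 16 h at 37C.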

[19] = molecular target: Vitamin D3 receptor (Homo sapiens) (UniProt P11473); assay: qHTS assay to identify small molecule antagonists of the vitamin D receptor (VDR) signaling pathway (AID 743223; active means well fitted inhibition curve with a large enough effect in the signal ratio in the repeat runs, not every such curve was filed as active; the % refers to the signal ratio)
Outline: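 Cells carrying a VDR-driven beta-lactamase reporter (VDR-bla) were co-treated with compound and 3 nM final 1alpha,25-dihydroxyvitamin D3 for 16 h at 37C; reporter activity was measured as FRET substrate fluorescence after 2 h at room temperature.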

[20] = qHTS assay for small molecule agonists of the antioxidant response element (ARE) signaling pathway (AID 743202; active means well fitted activation curve with a large enough effect in the signal ratio in the repeat runs, not every such curve was filed as active; the % refers to the signal ratio)
Outline: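 Compounds delivered in DMSO to ARE-bla HepG2 cells (2,000 cells/well, pre-incubated 5 h) and left 16 h at 37 C. LiveBLAzer B/G FRET substrate then added for 2 h at RT before fluorescence reading.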
On the % scale 0 is the no-effect control and ±100 the full control effect.

Sequence of Vitamin D3 receptor (Homo sapiens) (P11473 whole entry, looked up): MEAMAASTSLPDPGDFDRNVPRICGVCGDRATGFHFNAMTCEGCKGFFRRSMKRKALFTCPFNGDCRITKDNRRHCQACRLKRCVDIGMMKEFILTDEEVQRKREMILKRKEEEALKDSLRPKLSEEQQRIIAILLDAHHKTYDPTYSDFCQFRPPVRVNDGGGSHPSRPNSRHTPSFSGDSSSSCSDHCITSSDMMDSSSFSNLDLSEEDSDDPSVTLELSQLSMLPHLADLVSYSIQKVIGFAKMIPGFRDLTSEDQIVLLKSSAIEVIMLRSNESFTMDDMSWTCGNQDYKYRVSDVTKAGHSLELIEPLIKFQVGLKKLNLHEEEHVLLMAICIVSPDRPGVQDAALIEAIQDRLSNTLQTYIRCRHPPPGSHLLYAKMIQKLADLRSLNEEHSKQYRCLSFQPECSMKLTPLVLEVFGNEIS
Sequence of Bile acid receptor (Homo sapiens) (Q96RI1 whole entry, looked up): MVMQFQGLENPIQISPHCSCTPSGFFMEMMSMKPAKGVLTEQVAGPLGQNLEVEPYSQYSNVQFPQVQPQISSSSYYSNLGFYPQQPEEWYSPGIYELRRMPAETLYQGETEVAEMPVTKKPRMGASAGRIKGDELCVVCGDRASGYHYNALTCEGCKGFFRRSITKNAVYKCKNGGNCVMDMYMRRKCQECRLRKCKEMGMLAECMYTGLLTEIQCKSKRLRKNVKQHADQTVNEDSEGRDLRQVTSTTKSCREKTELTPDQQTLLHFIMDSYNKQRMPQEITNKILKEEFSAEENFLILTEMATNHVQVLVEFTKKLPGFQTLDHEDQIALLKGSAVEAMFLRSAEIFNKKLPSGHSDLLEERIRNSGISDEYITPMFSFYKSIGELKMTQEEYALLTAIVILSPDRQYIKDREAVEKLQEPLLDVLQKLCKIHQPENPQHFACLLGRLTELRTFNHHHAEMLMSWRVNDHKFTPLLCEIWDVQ
Sequence of Aryl hydrocarbon receptor (Homo sapiens) (P35869 whole entry, looked up): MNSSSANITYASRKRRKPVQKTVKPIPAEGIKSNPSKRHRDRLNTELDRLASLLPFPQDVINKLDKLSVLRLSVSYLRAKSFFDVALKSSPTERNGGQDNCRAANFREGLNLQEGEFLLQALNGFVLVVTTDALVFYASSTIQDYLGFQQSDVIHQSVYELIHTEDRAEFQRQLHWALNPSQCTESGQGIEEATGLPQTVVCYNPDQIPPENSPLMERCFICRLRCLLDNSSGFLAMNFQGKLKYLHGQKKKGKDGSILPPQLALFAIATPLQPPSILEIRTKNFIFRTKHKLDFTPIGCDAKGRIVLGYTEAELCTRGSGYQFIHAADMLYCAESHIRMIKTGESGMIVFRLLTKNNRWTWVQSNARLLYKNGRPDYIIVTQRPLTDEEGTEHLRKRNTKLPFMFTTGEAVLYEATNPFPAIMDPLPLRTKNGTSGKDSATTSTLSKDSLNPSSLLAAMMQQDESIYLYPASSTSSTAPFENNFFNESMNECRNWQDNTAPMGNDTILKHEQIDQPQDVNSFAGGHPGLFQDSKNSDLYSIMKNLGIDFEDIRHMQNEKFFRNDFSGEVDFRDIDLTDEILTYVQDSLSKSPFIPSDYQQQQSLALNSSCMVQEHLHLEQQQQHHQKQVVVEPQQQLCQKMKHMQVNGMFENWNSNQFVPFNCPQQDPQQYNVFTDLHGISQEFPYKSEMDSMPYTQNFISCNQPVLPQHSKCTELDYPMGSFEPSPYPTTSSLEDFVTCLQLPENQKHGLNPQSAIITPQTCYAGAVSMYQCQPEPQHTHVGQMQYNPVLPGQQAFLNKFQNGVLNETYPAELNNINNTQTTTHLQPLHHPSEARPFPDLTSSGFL
Sequence of Peroxisome proliferator-activated receptor delta (Homo sapiens) (Q03181 whole entry, looked up): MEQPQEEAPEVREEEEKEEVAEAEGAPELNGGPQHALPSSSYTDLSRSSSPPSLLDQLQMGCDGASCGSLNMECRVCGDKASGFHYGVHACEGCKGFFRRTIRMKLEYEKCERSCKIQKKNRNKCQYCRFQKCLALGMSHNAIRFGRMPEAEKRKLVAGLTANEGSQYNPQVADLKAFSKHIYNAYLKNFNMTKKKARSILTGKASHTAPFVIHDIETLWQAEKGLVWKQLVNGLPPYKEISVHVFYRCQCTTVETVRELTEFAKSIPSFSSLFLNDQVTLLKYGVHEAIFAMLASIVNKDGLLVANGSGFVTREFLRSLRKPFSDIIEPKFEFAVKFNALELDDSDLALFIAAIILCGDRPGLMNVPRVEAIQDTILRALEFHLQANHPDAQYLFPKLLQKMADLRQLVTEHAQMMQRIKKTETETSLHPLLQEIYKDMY
Sequence of Peroxisome proliferator-activated receptor gamma (Homo sapiens) (P37231 whole entry, looked up): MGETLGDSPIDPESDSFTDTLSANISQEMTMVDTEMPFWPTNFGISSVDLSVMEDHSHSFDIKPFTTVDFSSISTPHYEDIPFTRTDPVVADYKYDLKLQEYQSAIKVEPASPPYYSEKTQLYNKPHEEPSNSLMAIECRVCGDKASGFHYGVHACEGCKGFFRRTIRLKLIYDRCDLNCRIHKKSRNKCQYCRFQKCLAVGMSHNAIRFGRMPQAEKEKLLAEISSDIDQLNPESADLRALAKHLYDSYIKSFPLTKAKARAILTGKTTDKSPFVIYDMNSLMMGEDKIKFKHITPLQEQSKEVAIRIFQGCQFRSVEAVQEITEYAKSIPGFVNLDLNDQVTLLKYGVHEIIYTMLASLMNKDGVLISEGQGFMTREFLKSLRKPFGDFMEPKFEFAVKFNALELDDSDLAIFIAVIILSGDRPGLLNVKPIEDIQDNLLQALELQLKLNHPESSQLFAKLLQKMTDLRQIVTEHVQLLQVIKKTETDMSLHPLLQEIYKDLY

CCCCNc1c(C(=O)OCC)c(C)nc2c1cnn2CC
active: Potency [2] 4.73 µM
inactive: Potency [1] | Potency [3] | Potency [4] | Potency [5] | Potency [6] | Potency [7] | Potency [8] | outcome [9] | Potency [10] | Potency [11] | Potency [12] | Potency [13] | Potency [14]

O=Nc1ccc(NO)cc1
inactive: Potency [1] | Potency [3] | Potency [4] | Potency [5] | Potency [15] | Potency [6] | Potency [7] | Potency [8] | Potency [16] | outcome [9] | Potency [10] | Potency [12] | Potency [13]
active: Potency [2] 31.9 µM

Cc1cccc(Br)c1
inactive: Potency [1] | Potency [2] | Potency [3] | Potency [4] | Potency [5] | Potency [6] | Potency [7] | Potency [8] | outcome [9] | Potency [11] | Potency [12] | Potency [13]

N[C@@H](CSSC[C@H](N)C(=O)O)C(=O)O
inactive: Potency [1] | Potency [2] | Potency [3] | Potency [4] | ratio activity, negative = inhibition [5] 3.31% [at 0.55 µM] | activity change, negative = cytotoxicity [15] 9.18% [at 0.55 µM] | viability change, negative = cytotoxic [6] -0.389% [at 0.756 µM] | activation [9] -7.58% [at 0.55 µM] | activity change, negative = inhibition [17] 8.01% [at 0.55 µM] | viability change, negative = cytotoxic [12] -3.16% [at 0.55 µM] | activation [18] -0.652% [at 0.55 µM]

c1ccc(Sc2ccccc2)cc1
inactive: Potency [1] | Potency [2] | Potency [3] | Potency [4] | Potency [5] | Potency [6] | Potency [12] | Potency [13] | Potency [14] | Potency [19]

COC(=O)CC(C)CCC=C(C)C (centres undefined)
inactive: Potency [1] | Potency [2] | Potency [3] | Potency [4] | Potency [5] | Potency [6] | outcome [9] | Potency [17] | Potency [12] | Potency [13] | Potency [14] | Potency [19]

CCCCCCCCCCCC(=O)N(CC)CC
inactive: Potency [1] | Potency [2] | Potency [3] | Potency [4] | Potency [15] | Potency [20] | Potency [6] | Potency [7] | Potency [8] | Potency [16] | outcome [9] | Potency [10] | Potency [11] | Potency [17] | Potency [18] | Potency [14] | Potency [19]

CCOC(=O)[C@@](C)(N)Cc1ccc(O)c(O)c1
inactive: Potency [1] | Potency [2] | Potency [3] | Potency [4] | Potency [5] | Potency [15] | Potency [6] | Potency [7] | Potency [8] | outcome [9] | Potency [10] | Potency [17] | Potency [12] | Potency [18] | Potency [14] | Potency [19]

COC(=O)CC#N
inactive: Potency [1] | Potency [2] | Potency [3] | Potency [4] | Potency [5] | Potency [15] | Potency [6] | Potency [7] | Potency [8] | Potency [16] | Potency [10] | Potency [12] | Potency [13]
